# Experimental data from PubChem BioAssay (NCATS).
# Values without a mark were called inactive. Active and inactive are the calls of the source. Calls come from the whole dose curve; as a rule, active = well fitted inhibition curve with a large enough effect; inconclusive = small, poorly fitted or top-dose-only effect; inactive = flat fitted curve, though single readings scatter.
# Target: Luciferin 4-monooxygenase (Photinus pyralis) (UniProt P08659)
# Assay: Primary firefly luciferase (FLuc) qHTS assay for identification of artifact compounds. (AID 1845220); note: nearly all actives have a fitted effect of over 60% in size;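 for activity change, negative = inhibition: plate controls were DMSO vehicle for no effect and no enzyme for full effect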
# Conditions: purified firefly luciferase, luminescence, 5 min; series mostly up to 54.1 µM; activity change, negative = inhibition: at the top concentration
# Procedure, shortened: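 Enzymatic FLuc inhibition assay: compounds pre-exposed to luciferin/ATP (10 uM each) for 15 min, then purified P. pyralis enzyme at 10 nM added. Read-out: luminescence at 5 min.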
# Potency is the fitted concentration of half-maximal effect.
Compound,outcome,"activity change, negative = inhibition",Potency
COc1cccc(NC[C@@H](O)Cn2c3ccc(Br)cc3c3cc(Br)ccc32)c1,inactive,–,–
C[C@@H](O[C@H]1OCCN(Cc2n[nH]nc2CN(C)C)[C@H]1c1ccc(F)cc1)c1cc(C(F)(F)F)cc(C(F)(F)F)c1,inactive,–,–
CC[C@H](C)[C@H]1O[C@]2(CC[C@@H]1C)C[C@@H]1C[C@@H](C/C=C(\C)[C@@H](O[C@H]3C[C@H](OC)[C@@H](O[C@H]4C[C@H](OC)[C@@H](O)[C@H](C)O4)[C@H](C)O3)[C@@H](C)/C=C/C=C3\CO[C@@H]4[C@H](O)C(C)=C[C@@H](C(=O)O1)[C@]34O)O2,inactive,–,–
CCC(=O)Nc1cccc(Oc2nc(Nc3ccc(N4CCN(C)CC4)cc3OC)ncc2Cl)c1,inactive,–,–
O=C(Nc1cccc(C(F)(F)F)c1)c1ccccc1NCc1ccncc1,–,1.89%,–
COc1cc2nc(-c3cc(F)ccc3O)nc(N[C@@H]3CNC[C@H]3C(C)(C)O)c2cc1OC,–,3.98%,–
Cc1cc(CN)cc(C)c1NC(=O)c1ccc(-c2cc(Cl)ccc2Cl)o1,inactive,–,–
c1ccc(-c2cnc(Nc3ccc(OCCN4CCCC4)cc3)s2)cc1,–,–,23.9 µM (active)
C=C1C(=O)O[C@@H]2/C=C(/C)CC3C=C(C[C@H](OC(=O)/C(C)=C\C)[C@@H]12)C(=O)O3 (stereo partly specified),inactive,–,–
CC1(C)SC2C(NC(=O)[C@H](NC(=O)N3CCNC3=O)c3ccccc3)C(=O)N2C1C(=O)O (stereo partly specified),–,-4.95%,–
CC1(C)SC2C(NC(=O)[C@H](C(=O)O)c3ccsc3)C(=O)N2C1C(=O)O (stereo partly specified),–,2.15%,–
COc1ccc(-c2nc(-c3cc(C(F)(F)F)cc(C(F)(F)F)c3)n(Cc3ccc(C(N)=O)cc3)c2-c2ccc(OC)cc2)cc1,–,-0.822%,–
Fc1ccccc1CNCc1ccc(-c2ccnc3[nH]ccc23)cc1,–,0.355%,–
CCCCc1nc(C)c(CC(=S)N(C)C)c(=O)n1Cc1ccc(-c2ccccc2-c2nn[nH]n2)cc1,inactive,–,–
CO[C@@H]1[C@@H](O[C@H]2O[C@@H](C)[C@H](O[C@@H]3C[C@](C)(O)[C@H](O)[C@@H](C)O3)[C@@H](N(C)C)[C@@H]2O)[C@@H](CC=O)C[C@@H](C)[C@@H](O[C@H]2CC[C@H](N(C)C)[C@H](C)O2)/C=C/C=C/C[C@@H](C)OC(=O)C[C@H]1O,–,-0.952%,–
CNc1nc(-c2ccc3c(N)n[nH]c3c2)cc(N2CC(C(=O)NC3CCCCC3)CCC2C)n1 (stereo unspecified),inactive,–,–

Compound,outcome,"activity change, negative = inhibition",Potency
CNc1cc(OC)c(C(=O)N[C@@H]2CCN(Cc3ccccc3)[C@@H]2C)cc1Cl,–,-14.8%,–
CN([C@H]1c2cc(OCCCC(F)(F)F)ccc2OC(C)(C)[C@@H]1O)S(C)(=O)=O,inactive,–,–
CCOC(=O)CCC(=O)O[C@H]1[C@H](O[C@@H]2[C@@H](C)[C@H](O[C@H]3C[C@@](C)(OC)[C@@H](O)[C@H](C)O3)[C@@H](C)C(=O)O[C@H](CC)[C@@](C)(O)[C@H](O)[C@@H](C)C(=O)[C@H](C)CC2(C)O)O[C@H](C)C[C@@H]1N(C)C (stereo partly specified),inactive,–,–
COc1cc(-c2cc(-c3cccc(O)c3)cnc2N)cc(OC)c1OC,inactive,–,–
C=C1C(=O)O[C@@H]2C[C@@H](C)[C@]34C[C@]5(C(=O)O[C@H]6CC(C)=C([C@H](C)CCCO)[C@H](OC(=O)C(C)CC)[C@H]65)[C@@H](C(C)=C3C[C@@H]12)[C@H]4OC(C)=O (stereo partly specified),–,-8.76% [at 25.7 µM],–
CC(=O)Nc1ccc(C(=O)Nc2ccccc2N)cc1,–,-24.6% [at 25.7 µM],–
C[C@H](NC(=O)C(C)(C)Oc1ccc(C(F)(F)F)cn1)[C@@H](Cc1ccc(Cl)cc1)c1cccc(C#N)c1,inactive,–,–
CN(C)CC(=O)Nc1ccc2[nH]c(=O)c3ccccc3c2c1,–,-11.3%,–
CC(CCC1(O)OC2CC3C4CC=C5CC(O[C@@H]6O[C@H](CO)[C@@H](O[C@@H]7O[C@H](CO)[C@@H](O)[C@H](O)[C@H]7O)[C@H](O)[C@H]6O[C@@H]6O[C@@H](C)[C@H](O)[C@@H](O)[C@H]6O)CCC5(C)C4CCC3(C)C2C1C)CO[C@@H]1O[C@H](CO)[C@@H](O)[C@H](O)[C@H]1O (stereo partly specified),–,1.02% [at 11.6 µM],–
C[C@@H](CN1CCC(n2c(=O)[nH]c3cc(Cl)ccc32)CC1)NC(=O)c1ccc2ccccc2c1,–,4.07%,–
CCCCC(=O)N(Cc1ccc(-c2ccccc2-c2nn[nH]n2)cc1)C(C(=O)O)C(C)C (stereo unspecified),–,1.52%,–
CCCCc1nc(Cl)c(CO)n1Cc1ccc(-c2ccccc2-c2nnn[nH]2)cc1,inactive,–,–
COc1ccc2c(c1)CN(C(=O)CCN1CCC(Cc3ccccc3)CC1)CCS2,–,-0.0949% [at 25.7 µM],–
C=C1C(=O)O[C@@H]2[C@H]1[C@H](O)C[C@]1(C)[C@@H](O)CC=C(C)[C@@H]21,inactive,–,–
CCNC(=O)[C@@H]1CCCN1C(=O)[C@H](CCCN=C(N)N)NC(=O)[C@H](CC(C)C)NC(=O)[C@@H](CC(C)C)NC(=O)[C@H](Cc1ccc(O)cc1)NC(=O)[C@H](CO)NC(=O)[C@H](Cc1c[nH]c2ccccc12)NC(=O)[C@H](Cc1cnc[nH]1)NC(=O)[C@@H]1CCC(=O)N1,–,-6.54% [at 25.7 µM],–
